The values below come from PubChem BioAssay (NCI).

This is part of a sample that, as a whole, favours compounds with a hit. Of some 83,000 tested, about 20% had one in any assay.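 The test compound was applied at a single concentration to cells in 96-well plates for 48 hours, and percent growth was recorded.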 The source made the active and inactive calls. How the source made its calls: active means growth percent below 10; inactive means the rest.

In the assay the test system is CAKI-1 renal. The assay is described as follows: NCI-60 one-dose screen, 48 h (100 = growth as untreated, 0 = no growth, -100 = all killed). The note with it: 10 µM unless noted.
In the case of `COc1cc(CC#N)c([N+](=O)[O-])cc1OC`, the growth was 102% (inactive).

Turning to `CCCNS(=O)(=O)c1ccc(Cl)cc1`, the growth is 93.8% (inactive).

Take `CCOC(=O)/C(C)=C\c1ccc(OC)c(OC)c1`: the growth was 96.1% (inactive).

As for `C/C(=N\O)c1ccccn1`, the growth is 95.3% (inactive).

As for `CC1(C)OC(=O)CC1=O`, the growth is 90.4% (inactive).

As for `Nc1ncnc2c1ncn2C1OC(CO)C2OC21` (stereo not given), the growth is 106% (inactive).

Take `C=CCS(C)(=O)=O`: the growth is 92.5% (inactive).

Regarding `Cc1ccc(C2CCCCC2)cc1Br`, the growth was 90.3% (inactive).

`Cc1ccc2[nH]c3ccccc3c2c1`: the growth was 97.3% (inactive).

Take `Cc1ccc(/C=N/NC(N)=S)s1`: the growth is 92% (inactive).

On to `O=S(=O)(O)c1cccnc1`, for which the growth is 95.2% (inactive).

As to `O=C(O)c1ccccc1Cc1ccc2c(c1)CCCC2`, the growth is 98.5% (inactive).

As to `Nc1cc(F)ccc1[N+](=O)[O-]`, the growth is 92.2% (inactive).

Turning to `CCOc1ccc(C(=O)O)cc1`, the growth was 97.9% (inactive).

For `CCCCOC(=O)c1ccccc1O`, the growth is 107% (inactive).
